# Algae TAG accum = inducers of TAG accumulation in Chlamydomonas, primary screen, qHTS, Chlamydomonas reinhardtii; Nile Red fluorescence, 72 h; calls only at 10 µM (by protocol); 0.84% of 44,000 active; AID 1159537, 2015; call rule not given here;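 also: hits raise Nile Red signal meaning more stored TAG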
# Starred values were filed as active, the others as inactive; i = inactive; + = active, no number. Only a selection was taken, and hits are over-represented in it overall.
SMILES,Algae TAG accum
CC(C)c1ccc(CN(C)C2CCN(C)CC2)cc1,i
c1ccc(-c2ccccc2OCCCN2CCOCC2)cc1,i
Clc1ccc(Nc2nc3nonc3n3cnnc23)cc1,i
COc1ccc(C(=O)n2cncn2)cc1,i
Clc1ccc(N2CCN(Cc3cccs3)CC2)cc1,i
OCCN1CCN(C2CCCCCCC2)CC1,i
Cc1ccc(C(C)C)cc1OCCCCN1CCOCC1,+
OCCN1CCN(C/C=C/c2ccccc2)CC1,i
COc1cc(CN2CCN(C3CCN(Cc4ccccc4)CC3)CC2)cc(OC)c1O,i
O=C(Nc1ccc(Cl)c(Cl)c1)N1CCN(Cc2ccc3c(c2)OCO3)CC1,i
Nn1c(SCC(=O)NC23CC4CC(CC(C4)C2)C3)nnc1-c1ccc(Cl)cc1Cl,+
CC1CCC(N2CCN(c3ncccn3)CC2)C1 (stereo not given),i
Cc1cccc(OCCCCN2CCOCC2)c1,+
c1cc2c(cc1CN1CCOCC1)OCO2,i
NNC(=O)CNc1ccc(Cl)cc1Br,i
COc1ccc(CN2CCN(c3cccc(Cl)c3)CC2)c(OC)c1OC,i
c1ccc(N2CCN(CC3CCCCC3)CC2)cc1,+
c1ccc(OCCN2CCCC2)cc1,i
C=CCn1c(SCC)nnc1-c1ccc([N+](=O)[O-])cc1,i
CCOc1ccc(NC(=O)Nc2ccccc2)cc1,i
COc1ccccc1CN1CCC(C(=O)N(CCN(C)C)Cc2ccccc2)CC1,i
Cc1ccccc1NC=C(C#N)c1nc(-c2cccc([N+](=O)[O-])c2)cs1,i
Nc1ccc(C(=O)Nc2ccc(Cl)cc2Cl)cc1,+
CCOc1ccc(Nc2cc(C)nc(N3CCOCC3)n2)cc1,i
Clc1ccccc1-c1nnc(-c2ccccc2)o1,+
SMILES,Algae TAG accum
COc1cccc(CN2CCN(Cc3ccc(F)cc3)CC2)c1OC,+
O=C(O)c1cc(S(=O)(=O)NC2CCCCC2)c(Cl)cc1Cl,i
CC1CCCC(N2CCN(Cc3ccccc3)CC2)C1 (stereo not given),+
O=C(Nc1ccccc1)c1cc(S(=O)(=O)Nc2cccc([N+](=O)[O-])c2)cs1,i
CCN1CCN(CC2CC3C=CC2C3)CC1 (stereo not given),i
c1ccc(CN2CCC(NC3C4CC5CC(C4)CC3C5)CC2)cc1 (stereo not given),i
CCOc1cccc(N2C(=O)CC(N3CCN(c4ccccc4)CC3)C2=O)c1 (stereo not given),i
O=C(Nc1nc2c(s1)CCCC2)c1cccc(Cl)c1,i
COc1cc2c(cc1OC)CN(C/C=C/c1ccccc1[N+](=O)[O-])CC2,i
CCN(Cc1ccccc1)C(=O)C1CCNCC1,i
CCN(CC)c1ccc(CN2CCSCC2)cc1,i
CN1CCC(N(C)Cc2cc(Cl)ccc2O)CC1,+
O=C(Nc1ccc([N+](=O)[O-])cc1)c1ncn[nH]1,i
COc1cc(C)c(CN2CCC(N3CCCCC3)CC2)cc1C,i
COc1ccc(CNC(=O)CSc2nc3ccccc3[nH]2)cc1,i
COC(C(=O)NCc1ccc(C(C)(C)C)cc1)c1ccccc1 (stereo not given),i
CCC1CCC(NCc2ccc(F)cc2)CC1 (stereo not given),i
Cc1cc(Br)ccc1OCCN1CCOCC1,i
Cc1cc(Br)ccc1OCCCN1CCOCC1,i
Cc1cccc(C(=O)NCC(C)CN(C)C)c1 (stereo not given),i
Cc1ccc(CNC(=O)C(=O)Nc2ccc(C)c(Cl)c2)cc1,i
COc1ccc(CN2CCN(c3ncnc4c3cnn4-c3ccccc3)CC2)cc1,i
Brc1ccc(CN2CCN(c3ccccn3)CC2)cc1,i
CS(=O)(=O)Nc1nc2ccc(Cl)cc2s1,i
Brc1cccc(OCCN2CCOCC2)c1,i
SMILES,Algae TAG accum
Cc1ccc(NC(=O)c2ccc(Cl)c(NC(=O)c3ccc([N+](=O)[O-])cc3)c2)cc1,i
Fc1ccc(-c2nc3cc(N4CCOCC4)c(N4CCOCC4)cc3[nH]2)cc1,i
Cc1cc(Nc2ccc(OCc3ccccc3Cl)cc2)c2cc(Cl)ccc2n1,i
O=C(Nc1nccs1)c1ccc2nc(-c3ccco3)c(-c3ccco3)nc2c1,i
NC(=O)NC(c1ccccc1)c1ccc(O)cc1 (stereo not given),i
CC(CNC(=O)c1ccc(F)cc1)CN(C)C (stereo not given),i
CC(C)C(NS(=O)(=O)c1cccs1)C(C)C,+
COc1cc([N+](=O)[O-])ccc1NC(=O)c1cc(-c2ccc3c(c2)OCO3)nc2ccccc12,i
O=C(C1CCN(Cc2ccccc2O)CC1)N(CCO)Cc1ccccc1,i
Oc1ccc(Br)cc1CN1CCN(CC2CC3C=CC2C3)CC1 (stereo not given),+
CC(NC(=O)C12CC3CC(CC(C3)C1)C2)C(=O)N1CCCC1 (stereo not given),i

# Screens: PubChem BioAssay, DiRusso Lab, Biochemistry Department, University of Nebraska
